Screens as filed in PubChem.
Shown are actives, neighbours in structure and some others; about 2.3% of the full set was active somewhere.
PP1 inh – PP1-alpha phosphatase inhibitors, primary screen, counter-screen for PP5 inhibitor project, biochemical, fluorescence, OMFP substrate, single point; purified PP1alpha; inhibition, % at 6.7 µM; hit rate 0.9% among 320,000;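 active = inhibition above the mean inhibition of all tested compounds plus 3 SD, computed separately for each screening campaign, cut at about 15% in these data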
PP5 inh – PP5 phosphatase inhibitors, primary screen, biochemical, fluorescence; purified PP5c, OMFP substrate fluorescence; inhibition, % at 6.7 µM; hit rate 0.18% among 320,000;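 active = inhibition above the campaign's mean inhibition across all tested compounds plus 3 SD, cut at about 9.5% in these data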
Target sequence (P53041 whole entry, looked up): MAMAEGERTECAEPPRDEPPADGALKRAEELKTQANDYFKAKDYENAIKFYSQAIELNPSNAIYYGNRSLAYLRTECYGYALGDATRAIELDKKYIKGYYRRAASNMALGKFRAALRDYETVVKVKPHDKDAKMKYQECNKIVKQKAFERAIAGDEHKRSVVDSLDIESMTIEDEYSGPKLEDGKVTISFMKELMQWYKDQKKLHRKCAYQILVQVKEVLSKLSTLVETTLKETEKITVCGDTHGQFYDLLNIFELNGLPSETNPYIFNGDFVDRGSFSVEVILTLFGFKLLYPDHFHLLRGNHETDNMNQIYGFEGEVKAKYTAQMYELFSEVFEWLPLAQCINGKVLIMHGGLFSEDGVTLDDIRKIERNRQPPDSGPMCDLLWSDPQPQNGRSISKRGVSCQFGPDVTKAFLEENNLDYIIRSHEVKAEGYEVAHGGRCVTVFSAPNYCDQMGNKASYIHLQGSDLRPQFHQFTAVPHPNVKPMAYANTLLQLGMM
bovine MsrA act – bovine MsrA enzyme activators, primary screen, biochemical, absorbance, HTS | AID 602163, 2012 | activation, % at 10.6 µM | purified bovine MsrA, absorbance read-out | hit rate 0.3% among 360,000; in the data active = activation above about 7.5%
ZTA DNA inh – blocks Epstein-Barr virus ZTA, an EBNA-1 counter-screen; P03206; ZTA-DNA binding, fluorescence polarization; inhibition, % at 11 µM; hit rate 0.15% among 320,000; in the data active = inhibition above about 33%
EBNA-1 inh – EBNA-1 DNA-binding inhibitors, primary screen, biochemical, fluorescence polarization; inhibition, % at 14.8 µM; hit rate 0.34% among 300,000; AID 1950, 2009; in the data active = inhibition above about 28%
MsrA inh – bovine MsrA enzyme inhibitors, primary screen, biochemical, absorbance, HTS; Methionine sulfoxide reductase A (Bos taurus); inhibition, % at 15.5 µM; hit rate 0.75% among 360,000; purified bovine MsrA, absorbance read-out; in the data active = inhibition above about 4.5%
Numbers stand for hits; - = inactive; . = not tested or not shown.

SMILES	PP1 inh	PP5 inh	bovine MsrA act	ZTA DNA inh	EBNA-1 inh	MsrA inh
O=C(c1cc2ccccc2o1)N(Cc1nnc(-c2ccccc2Cl)o1)C1CC1	15	-	-	-	-	-
CCSc1nc2sc3c(c2c(=O)n1-c1ccccc1)CCN(C)C3	-	-	-	-	-	-
Cc1ccc(-c2nc3c(C)cc(Br)cn3c2Cc2ccccc2C(F)(F)F)cc1	.	.	.	.	.	-
Cc1ccc(C)n1Cc1ccc(C(=O)O)cc1	18.3	-	-	85.0	29.3	.
COC(=O)c1sc2nc(C)nc(SCC(=O)C(C)(C)C)c2c1C	-	-	-	-	-	-
O=C(O)c1ccccc1NC(=O)c1ccccc1Nc1ccccc1	17.2	-	-	-	-	-
Cc1ccsc1/C=N/NC(=O)c1c[nH]c2ccccc12	-	-	-	-	-	5.1
Cc1nc2c(C(=O)NCCC(C)C)c[nH]n2c(=O)c1Cc1ccccc1F	15	-	-	-	-	-
COc1ccccc1CCc1nnc(CCC(=O)NC(C)Cc2cccs2)o1 (stereo unspecified)	-	-	-	-	-	-
Cc1c(C(=O)Nc2nc(-c3ccccn3)cs2)oc2ccccc12	16	-	-	-	.	.
COC(=O)c1ccc(C2C(C(=O)c3cc4ccccc4o3)=C(O)C(=O)N2c2cc(C)on2)cc1 (stereo unspecified)	27	-	-	-	-	-
NC1=NC(c2ccc(Cl)cc2)C(C(=O)c2ccccc2)N1 (stereo unspecified)	-	-	-	-	-	-
Cc1cc(C)n(-c2nc(Nc3ccccc3)nc(-n3nc(C)cc3C)n2)n1	-	-	-	-	-	-
NC(=O)[C@H]1CC2(CC(c3cccc(NC(=O)CC(c4ccccc4)c4ccccc4)c3)=NO2)CN1C(=O)C(c1ccccc1)c1ccccc1 (stereo partly specified)	17.3	-	-	-	-	-
O=C(N/N=C/c1ccco1)c1cc(C2CC2)[nH]n1	-	-	-	-	-	-
CCN(CC)CCOc1ccc(/C(=C(\Cl)c2ccccc2)c2ccccc2)cc1	18	-	-	-	-	-
Cc1ccc(-c2cc(C(=O)NC3=NCCS3)c3cc(Br)ccc3n2)o1	19.4	-	.	-	-	.
COc1cccc(C2C(C(=O)c3cc4ccccc4o3)=C(O)C(=O)N2c2cc(C)on2)c1OC (stereo unspecified)	15	-	-	-	-	-
COc1ccc2c(c1OC)C(=O)OC2C1c2c(cc3c(c2OC)OCO3)CCN1C (stereo unspecified)	-	-	-	-	-	-
Cc1ccc2c(c1)C1C=CCC1C(C(=O)O)N2 (stereo unspecified)	20.3	-	.	-	45.2	.
O=C(/C=C\Nc1cccc(F)c1)c1ccc2c(c1)OCO2	-	-	-	-	40	-
CCCn1c(=O)c(C(=O)NNC(=O)c2ccccc2Cl)c(O)c2ccccc21	-	-	-	-	-	-
COC(=O)c1[nH]c2ccc(C)cc2c1NC(=O)CN1CCCc2ccccc21	17	-	-	-	-	-
COc1ccc(-c2nc3ncccc3o2)cc1NC(=O)c1ccco1	-	-	-	-	-	4.6
CCOc1ccc(C2C(C(=O)c3ccc(C)o3)=C(O)C(=O)N2c2nc(C)c(C(=O)OC)s2)cc1 (stereo unspecified)	17	-	-	-	-	-
Cc1onc(-c2c(F)cccc2Cl)c1C(=O)Nc1cc2cc([N+](=O)[O-])ccc2oc1=O	.	.	-	.	.	-
COc1cccc(CN(C(=O)/C=C/c2ccc(Cl)cc2)C2CCS(=O)(=O)C2)c1 (stereo unspecified)	-	-	-	-	-	-
CCCC(=O)N1CCN(c2ccc(NC(=O)c3cc4ccccc4o3)cc2)CC1	-	-	-	-	-	-
CC1=C(C(=O)OCc2ccccc2)C(c2ccc(-c3ccccc3)cc2)NC(=O)N1CCCC(=O)O (stereo unspecified)	-	-	.	-	-	-
O=C(O)c1cccc(NC(=S)N/N=C/c2ccccc2OCc2ccc(Br)cc2)c1	17	-	-	-	-	-
